Only some compounds are listed: those with a hit (about 3.2% of all), similar ones and a draw of the others.
Luciferase inh – qHTS Assay for Inhibitors of Firefly Luciferase | Potency, µM (titrated, usually from 57.1 µM), without a hit: at the top dose activity change, negative = inhibition, actives largely listed as inhibitors | AID 411, 2009 | purified firefly luciferase, luminescence, 8 min | hit rate 2.2% among 72,000 | Luciferin 4-monooxygenase (Photinus pyralis), P08659; active means well fitted inhibition curve with a large enough effect; inconclusive means small, poorly fitted or top-dose-only effect; further: on the % scale 0 is the no-effect control and ±100 the full control effect; nearly all actives have a fitted effect of over 40% in size
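Firefly luciferase (PKLight detection mix) with 10 uM ATP in pH 7.2 imidazole buffer (KCl, MgCl2, Tween 20, BSA). Compounds tested across a concentration series (qHTS). Luminescence read after 8 min at ambient temperature.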
GBA mod – Glucocerebrosidase; Lysosomal acid glucosylceramidase (Homo sapiens), P04062; purified enzyme, resorufin glucoside fluorescence (screen aimed at inhibitors), 20 min; Potency, µM; hit rate 1.1% among 48,000; AID 360, 2006; in the data active means potency below about 15 µM; inconclusive means mostly about 16 µM to 33 µM;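 further: the screen sought inhibitors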
Target sequence (P04062 whole entry, looked up): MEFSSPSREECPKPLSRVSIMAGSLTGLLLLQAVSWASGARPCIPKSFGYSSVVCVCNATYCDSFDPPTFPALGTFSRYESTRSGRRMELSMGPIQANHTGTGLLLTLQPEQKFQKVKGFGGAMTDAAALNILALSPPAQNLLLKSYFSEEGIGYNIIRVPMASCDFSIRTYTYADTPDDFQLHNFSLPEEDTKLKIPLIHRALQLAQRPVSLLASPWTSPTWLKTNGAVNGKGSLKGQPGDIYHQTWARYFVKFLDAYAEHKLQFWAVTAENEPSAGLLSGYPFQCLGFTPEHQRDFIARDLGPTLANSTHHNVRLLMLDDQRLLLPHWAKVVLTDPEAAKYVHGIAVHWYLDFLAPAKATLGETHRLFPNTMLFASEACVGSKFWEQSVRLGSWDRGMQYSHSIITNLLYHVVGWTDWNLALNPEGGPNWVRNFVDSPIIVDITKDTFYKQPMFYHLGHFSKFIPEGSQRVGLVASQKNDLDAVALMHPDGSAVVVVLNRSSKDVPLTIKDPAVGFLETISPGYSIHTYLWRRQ
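Normal human glucocerebrosidase (0.2 nM final) was assayed with resorufin β-D-glucopyranoside (30 uM final) in 50mM citric acid/KH2PO4, 10mM sodium taurocholate, 0.01% tween-20, pH 5.9. Compounds were titrated; fluorescence (Ex 548, Em 600) read after 20 min at RT.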
PK Bst – Pyruvate Kinase; purified pyruvate kinase, luminescence ATP production; ribose 5-phosphate activator present at AC10; Potency, µM; hit rate 1.2% among 51,000; AID 361, 2006; in the data active means potency below about 11 µM; inconclusive means mostly about 12 µM to 25 µM;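 the screen sought inhibitors and activators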;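 further: scaled between full activation by ribose 5 phosphate and full inhibition by luteolin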
* = called active by the depositor; i = inactive; u = inconclusive; x = not tested or not shown; [ ] = another dose, or the depositor's remark. Potency means the concentration at half of the fitted maximal effect.

SMILES	Luciferase inh	GBA mod	PK Bst
O=C(Nc1cnc2ccccc2c1)c1ccco1	20µM*	>77	i
COc1ccc(NC(=O)C2CCN(c3cc(C)nc(-c4ccccc4)n3)CC2)cc1	-3%	13*	>57
COc1cccc(-c2cn3nc(C)c(C)nc3n2)c1	13µM*	i	i
N=C(N)SCc1cccc2c(=O)cc(-c3ccccc3)oc12	3%[11.4 µM]	x	x
COc1ccc(-n2c(=O)c(-c3ccc(F)cc3)nc3cnc(N4CCOCC4)nc32)cc1	2%[11.4 µM]	x	x
CCc1cccc(CC)c1N(COC)C(=O)Cn1c(CO)nc2ccccc21	2%	>15	>57
O=C(Nc1ccc2c(c1)OCO2)c1cccs1	u	>77	x
CN1[C@@H]2CC[C@H]1CC(OC(=O)[C@@H](CO)c1ccccc1)C2 (stereo not given in full)	2%[11.4 µM]	x	x
COc1ccc(C2CC(C(F)(F)F)n3nc(C(=O)Nc4ccc5c(c4)OCO5)cc3N2)cc1 (stereo not given)	-4%	x	x
Cn1c(NCc2ccccc2O)nc2ccccc21	0%	>77	>57
O=C1C2=CC[C@H]3C(=O)N(C4CCCCC4)C(=O)[C@@H]3[C@@H]2[C@H](O)[C@@H]2O[C@H]12	0%[11.4 µM]	x	x
COc1ccc(C(c2nnnn2Cc2ccccc2)N2CCN(c3nc4ccccc4s3)CC2)cc1 (stereo not given)	1%	>15	>57
Cc1nc2ccccc2c(=O)n1/N=C/c1ccncc1	0%	x	x
CCOc1ccc2nc(N3CCCC(C(=O)NCCCN4CCOCC4)C3)sc2c1 (stereo not given)	25µM*	x	x
CN(C)c1ccc(-c2nccc(Nc3ccc(F)cc3)n2)cc1	-9%[2.29 µM]	x	x
CN(CCc1ccccn1)c1ccc2c(c1)Cc1ccccc1-2	-6%[11.4 µM]	x	x
Nc1nonc1-c1nc2ccccc2[nH]1	0%	>77	x
CCCN1Cc2cccc(C(=O)Nc3ccc4c(c3)OCCO4)c2C1=O	13µM*	x	x
c1csc(-c2nnc(-c3ccc(N4CCOCC4)cc3)o2)c1	3.2µM*	>77	u
CC(C)CO/N=C1/C[C@@H](O)[C@@H](O)[C@@H]2[C@@H]3C(=O)N(Cc4ccccc4)C(=O)[C@H]3CC[C@@H]12	0%[11.4 µM]	x	x
O=C(c1cccc(F)c1)N1CCC[C@@]2(CCN(Cc3ccncc3)C2)C1	0%[11.4 µM]	x	x
COc1ccccc1C(=O)NCc1ccc2c(c1)OCO2	1%	x	x
CC(=O)C[C@H](O)[C@@H](NC(=O)OC(C)(C)C)C(C)C	2%[11.4 µM]	x	x
O=C(O)CSc1ccc2ccccc2n1	2%	>77	>11
C[N+]1(C)CCc2cc3c(cc2[C@@H]1[C@@H]1C(=O)Oc2c1ccc1c2OCO1)OCO3	0%	x	x
SMILES	Luciferase inh	GBA mod	PK Bst
O=C(Nc1ccc(-c2noc(CCc3ccccc3)n2)cc1)c1ccco1	10µM*	>77	u
CC(C)CO/N=C1/C[C@@H](O)[C@@H](O)[C@@H]2[C@@H]3C(=O)N(Cc4ccccc4)C(=O)[C@H]3CC[C@H]12	3%[11.4 µM]	x	x
CCCC(=O)Nc1ccc(NC(=O)c2ccccc2OC)cn1	-2%	>77	>57
c1ccc(OCc2nc3ccccc3[nH]2)cc1	25µM*	>77	x
O=C(NCCN1CCOCC1)c1cc2ccccc2o1	5%	>77	>57
COc1ncc2nc(-c3ccccc3)c(=O)n(CCc3ccccc3)c2n1	0%[11.4 µM]	x	x
COC(=O)c1ccc(COC(=O)C23CC4CC(CC(O)(C4)C2)C3)o1	-2%	>77	>57
Cc1cnc(CNc2ncncc2-c2ccccc2C#N)cn1	4%[2.29 µM]	x	x
O=C(NCCCn1ccnc1)c1cccnc1	0%[25.5 µM]	x	>26
COc1ccc(Oc2ncc3nc(-c4ccc(OC)cc4)c(=O)n(Cc4cccs4)c3n2)cc1	0%[11.4 µM]	x	x
CCOC(=O)c1cc(-c2ccc(N)cc2)sc1N	13µM*	>77	u
O=C(O)c1ccc(SSc2ccc(C(=O)O)cn2)nc1	-7%[11.4 µM]	x	x
Cc1occc1-c1nc(-c2ccncc2)no1	-3%	>77	x
CC1CCc2cccc3c2N1c1cc(C#N)c(C#N)cc1O3 (stereo not given)	1%	5*	i
CCCCOc1ccc(-c2nnc(N)s2)cc1	-15%[25.5 µM]	x	i
Cc1ccc(S(=O)(=O)N[C@H]2COC(=O)CC=C[C@@H](C)[C@H]3C=C[C@H](O)[C@@H](COC(=O)CC=C[C@H]2C)O3)cc1	1%[11.4 µM]	x	x
CC1=NCC[N@@+]1(CCc1ccccc1)Cc1ccccc1	4%[11.4 µM]	x	x
CC[C@@H](c1ccccc1)n1c(=O)n2n(c1=O)[C@H]1[C@H](O)[C@H]3O[C@@H]3/C(=N/OC[C@@H](O)COCc3ccco3)[C@@H]1CC2	-2%[11.4 µM]	x	x
Cc1cnc(CNc2nc(-c3ccccc3Cl)nc3ccccc23)cn1	-4%[2.29 µM]	x	x
CCOc1ccc(C(=O)Nc2nnn(CC)n2)cc1	25µM*	u	x
Cc1occc1-c1nc(-c2ccccn2)no1	13µM*	x	x
CCCCc1c(O)c2ccccc2[nH]c1=O	0%	>77	>57
FC(F)(F)c1ccccc1-c1cc(NCc2cccs2)ncn1	1%[2.29 µM]	x	x
CCNc1ncc2nc(-c3ccc(F)cc3)c(=O)n(CCc3ccccc3)c2n1	0%[11.4 µM]	x	x
CCOC(=O)c1sc(NC(=O)c2ccco2)nc1C	-7%	x	x
SMILES	Luciferase inh	GBA mod	PK Bst
Cc1ccc2oc(-c3cccc(NC(=O)C4CCCO4)c3)nc2c1 (stereo not given)	20µM*	>77	i
Cc1cccc(NC(=O)c2sc(NC(=O)c3ccco3)c(C#N)c2C)c1C	0%	>77	>57
Cc1c(Cl)cccc1NC(=O)c1cc(-c2ccc(O)cc2)on1	-4%	x	x
O=C(CN(C(=O)CNS(=O)(=O)c1ccccc1)c1ccc2c(c1)OCCO2)NC1CCCCC1	2%	12*	>57
COC(=O)Cc1nnc(NC(=O)c2ccccc2)s1	-1%	x	>57
CCCCN1c2ccccc2N(CCCO)c2cc(C)nnc21	16µM*	>77	x
CNCCCCCCCCSc1nc(C(C)C)ccc1C(=O)c1cccs1	0%	x	x
COc1ccc(C(=O)Nc2ccc(C)cn2)c(OC)c1	0.25µM*	>77	0.33*
Cc1ccc(C(=O)Nc2ccc3c(c2)OCO3)o1	13µM*	x	x
N#CCCN1CCN(C(=S)c2ccc(-c3cc(Cl)ccc3Cl)o2)CC1	-8%	>77	>57
O=C1CSC(=S)N1/N=C\c1ccc(Cl)c([N+](=O)[O-])c1	3%[11.4 µM]	x	x
O=c1cc(-c2ccccc2)oc2cc(O)cc(O)c12	13µM*	x	x
O=C(NCc1ccc2c(c1)OCO2)c1ccccn1	0%	>77	>57
CCN(CC)C(=O)Cn1cnc2ccccc2c1=O	0%	>77	>57
O=C(OC1CCOC1=O)c1ccc2ccccc2n1 (stereo not given)	-2%	>77	>57
CCc1nnc(NC(=O)c2ccc(S(=O)(=O)N3CCCCCC3)cc2)s1	2%	1.4*	>57
CC(C)c1ccc(O)c(O)c(=O)c1 (tested in a mixture with another compound)	-1%[11.4 µM]	x	x
O=C(Nc1cccc(C(F)(F)F)c1)C1CCCN1S(=O)(=O)c1cccc2cccnc12 (stereo not given)	2%	>77	8.3*
O=C(c1ccccc1)c1ccc(N2CCCC2)cc1	13µM*	x	x
Cn1c(=O)c(-c2ccc(Cl)cc2)nc2cnc(Oc3ccccc3)nc21	1%[11.4 µM]	x	x
c1ccc([P+](CC[P+](c2ccccc2)(c2ccccc2)c2ccccc2)(c2ccccc2)c2ccccc2)cc1	-1%[11.4 µM]	x	x
Cc1c(C)c2c(c(C)c1O)CC[C@@](C)(CCC[C@@H](C)CCC[C@@H](C)CCCC(C)C)O2	2%[25.5 µM]	x	x

Screening data as filed in PubChem BioAssay.
